Here are results for 25 compounds from ChEMBL document CHEMBL1157539, “Thousands of chemical starting points for antimalarial lead identification” (Nature, 2010).

What all share (format): functional
The test system of assay [1] is Plasmodium falciparum. Description: GSK_TCMDC: Inhibition of Plasmodium falciparum 3D7 in whole red blood cells, using parasite LDH activity as an index of growth. Test compounds present at 2uM.
In assay [2] the test system is Plasmodium falciparum. Description: GSK_TCMDC: Inhibition of Plasmodium falciparum Dd2 in whole red blood cells, using parasite LDH activity as an index of growth. Test compounds present at 2uM.
Another assay relates to HepG2. The experiment in a line: GSK_TCMDC: Percent inhibition of human HepG2 cell line. Test compounds present at 10uM.

As usually defined, the Inhibition is the drop in the measured response relative to a control, in per cent. With `CCN(c1ccccc1)S(=O)(=O)c1ccc(OC)c(NC(=O)c2cccc(C(F)(F)F)c2)c1`, the Inhibition worked out at 90% in the assay with Plasmodium falciparum [1], 70% in the assay on Plasmodium falciparum [2] and 9% in the assay with HepG2.
In the same order, the values of `CCN(CC)S(=O)(=O)c1ccc(C=CC(=O)Nc2cc(Cl)ccc2N2CCOCC2)cc1` are 90%, 65% and 3%.
The matching figures for `COc1ccc2nccc([C@@H](O)CN3CCC(NS(=O)(=O)c4cc5c(cc4Cl)SCC(=O)N5)CC3)c2c1.O=C(O)C(=O)O`: 88%, 0% and 5%.
Take `CN(C)C1CCN(CC#Cc2cc3ncnc(Nc4ccc(OCc5cccc(F)c5)c(Cl)c4)c3s2)CC1`: the Inhibition in the assay with Plasmodium falciparum [1] came to 85%; in the assay with Plasmodium falciparum [2], 5%; in the assay on HepG2, 34%.
In the same order, the values of `Cc1ccc(CNC(=O)[C@H](CCCN)Nc2nc(Nc3ccccc3)ncc2C)cc1.O=C(O)C(F)(F)F` are 97%, 0% and 0%.
The matching figures for `O=C(Cc1ccc[n+]([O-])c1)Nc1ccc(-c2cccc(-c3nc4cc(C(F)(F)F)ccc4[nH]3)c2)cc1`: 92%, 49% and 16%.
The matching figures for `O=C(O)C(F)(F)F.c1cc(CNCc2ccc3c(c2)OCO3)cc(-c2cccc(CNc3ccc4ncccc4c3)c2)c1`: 98%, 27% and 18%.
As for `Cc1ccc(NC(=O)c2ccc(-c3cc4cc(Cl)c(Cl)cc4[nH]3)cc2)cc1OCCN1CCCC1.O=C(O)C(F)(F)F`, the figures for the Inhibition with Plasmodium falciparum [1], with Plasmodium falciparum [2] and in the assay with HepG2 were 100%, 90% and 7%, respectively.
The matching figures for `CC(=O)Nc1nc(C(=O)Nc2ccc(-c3cccc(-c4nc5cc(F)ccc5[nH]4)c3)cc2)cs1`: 94%, 29% and 86%.
In the same order, the values of `Cc1cccc2nc(-c3cccc(-c4cccc(CN5CCCC5CN)c4)c3)[nH]c12.O=C(O)C(F)(F)F` (stereo not given) are 100%, 72% and 15%.
The matching figures for `Cc1cc(=O)c(-c2ccc(OCc3ccc(OC(F)(F)F)cc3)cc2)c(C)[nH]1`: 97%, 92% and 3%.
Consider `CN(Cc1cccc(F)c1)C1CCN(c2cc(NC(=O)c3ccc(F)cc3)ccn2)CC1.O=C(O)C(F)(F)F`, for which the Inhibition with Plasmodium falciparum [1] stood at 95%; in the assay on Plasmodium falciparum [2] it was 36%; in the assay with HepG2 it was 0%.
The matching figures for `CC(C)(C)C(=O)Nc1c(-c2cc(=O)oc3cc4c(cc23)CCC4)oc2ccccc12`: 100%, 100% and 0%.
In the same order, the values of `COc1ccccc1-n1c(-c2ccc3ccccc3c2)csc1=NC(=O)c1ccccc1` are 93%, 79% and 0%.
The matching figures for `CCOc1cc2c(cc1S(=O)(=O)c1ccc(COc3ccc(C(F)(F)F)cc3)cc1)CCN(C)CC2.Cl`: 87%, 14% and 27%.
Take `O=C(Nc1cccc(CN2CCN(Cc3ccc(O)cc3)CC2)c1)c1cccc(C(F)(F)F)c1.O=C(O)C(F)(F)F`: the Inhibition in the assay on Plasmodium falciparum [1] came to 91%; in the assay on Plasmodium falciparum [2] it was 15%; in the assay with HepG2, 21%.
The matching figures for `CCCCCN1CCCC1CNS(=O)(=O)c1cccc(C(=O)Nc2cccc(C(F)(F)F)c2)c1.O=C(O)C(F)(F)F` (stereo not given): 96%, 12% and 15%.
In the same order, the values of `O=C(/C=C/c1ccc(Cl)c(Cl)c1)NCCCCCN1CCC(NS(=O)(=O)c2cc(Cl)cc(Cl)c2)CC1` are 83%, 5% and 7%.
The matching figures for `Cc1cccc2nc(-c3cccc(-c4ccc(NC(=O)C(C)(C)c5ccccn5)cc4)c3)[nH]c12`: 97%, 4% and 0%.
`CCCC(C)Nc1nc(C)cc(N[C@@H](Cc2ccccc2)C(=O)NCCOc2ccccc2)n1.O=C(O)C(F)(F)F` (stereo not given in full): the values for the Inhibition with Plasmodium falciparum [1], in the assay with Plasmodium falciparum [2] and with HepG2 were 100%, 68% and 10%, respectively.
The matching figures for `CC(Cc1ccc(OCCN2CCN(c3ccccc3)CC2)cc1)NCC(O)c1cccc(Cl)c1F.Cl` (stereo not given): 92%, 56% and 40%.
In the same order, the values of `O=C(Nc1nc2cc(S(=O)(=O)NCc3ccc(Cl)c(Cl)c3)ccc2n1CCCN1CCCC1)c1ccc(Cl)cc1.O=C(O)C(F)(F)F` are 89%, 16% and 57%.
The matching figures for `CCN(CC)CCN(Cc1ccc(-c2ccc(C(F)(F)F)cc2)cc1)C(=O)Cn1c(CCc2c(F)ccc(F)c2F)nc(=O)c2ccccc21.O=C(O)C(O)C(O)C(=O)O`: 98%, 62% and 44%.
For `O=C(Nc1ccc(OC2CCN(Cc3ccc(F)cc3)C2)c(Cl)c1)c1ccsc1.O=C(O)C(F)(F)F` (stereo not given), the Inhibition in the assay on Plasmodium falciparum [1] came out at 98%; in the assay with Plasmodium falciparum [2], 95%; in the assay on HepG2 it was 26%.
As to `COc1cc(OC)c2c(c1Cl)O[C@]1(C2=O)C(=O)C(Cc2ccccc2)(Cc2ccccc2)C(=O)C[C@H]1C`, the values for the Inhibition in the assay with Plasmodium falciparum [1], in the assay on Plasmodium falciparum [2] and with HepG2 were 90%, 45% and 0%, respectively.
